Sampled rows, rich in hits. Any-hit rate of the full collection: about 2.9%.
FadD28 FP inh – blocks FadD28 binding to the bisubstrate probe; fluorescence polarization; inhibition, % at 12.5 µM; 360,000 compounds, 0.22% hits; AID 588549; in the data active = inhibition above about 8.5%, passing the limit was not always enough
Mtb hypoxia inh – reduces hypoxia-regulated biosensor signal in M. tuberculosis | fluorescence inhibition, % (test concentration not listed) | M. tuberculosis hypoxia-regulated fluorescent reporter, fluorescence | 300,000 compounds, 0.1% hits; in the data active = fluorescence inhibition mostly above about 23%, no sharp cut-off; inactive = mostly below about 17%
FBA Mtb inh – Mtb fructose-bisphosphate aldolase inhibition; inhibition, % at 1 µM; purified M. tuberculosis FBA, fluorescence read-out; 360,000 compounds, 2.3% hits; in the data active = inhibition above about 27%;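 also: 0% = vehicle and 100% = reference inhibitor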
Target sequence (P9WQA3 whole entry, looked up): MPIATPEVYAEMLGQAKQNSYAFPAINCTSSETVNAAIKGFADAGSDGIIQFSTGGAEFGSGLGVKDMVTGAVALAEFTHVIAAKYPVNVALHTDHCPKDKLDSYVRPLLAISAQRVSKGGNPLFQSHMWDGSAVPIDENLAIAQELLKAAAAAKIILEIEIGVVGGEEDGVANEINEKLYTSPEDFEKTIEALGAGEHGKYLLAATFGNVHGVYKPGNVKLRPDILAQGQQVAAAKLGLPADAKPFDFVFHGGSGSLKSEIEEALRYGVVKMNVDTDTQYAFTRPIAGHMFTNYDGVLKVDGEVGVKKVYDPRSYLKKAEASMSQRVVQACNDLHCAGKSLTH
Mtb BioA inh – blocks M. tuberculosis BioA enzyme activity. purified M. tuberculosis BioA enzyme, plate reader. inhibition, % at 9.99 µM. 360,000 compounds, 0.096% hits; in the data active = inhibition above about 40%
GDH-TPI inh – counter-screen for M. tuberculosis FBA inhibitors: GDH-TPI coupled enzymes | GDH-TPI coupled enzyme counterscreen, NADH absorbance | inhibition, % at 4.8 µM | 360,000 compounds, 1.2% hits | AID 588335; in the data active = inhibition above about 30%;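 also: 0% = DMSO wells and 100% = wells lacking the enzyme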
Numbers without * were called inactive; nt = no result shown; + = active, no number.

SMILES | FadD28 FP inh | Mtb hypoxia inh | FBA Mtb inh | Mtb BioA inh | GDH-TPI inh
CCCCC(=O)Nc1ccc(C(=O)NNC(=S)NC(=O)c2ccccc2[N+](=O)[O-])cc1 | -2 | -10 | 0 | -3 | 38*
CCOc1ccccc1Nc1ncnc2ccccc12 | -2 | 4 | 189* | 1 | 7
CCn1cc(CN2CCC(C(=O)Nc3ccc(Oc4cccnc4)cc3)CC2)c(C)n1 | 13* | -4 | 0 | -2 | 5
CO[C@H](CN(C)S(=O)(=O)c1cn(C)cn1)[C@@H](C)CN(C(=O)Nc1ccc(C(F)(F)F)cc1)[C@H](C)CO | nt | nt | nt | -1 | nt
O=C1OC(c2ccc(Br)cc2)=N/C1=C\N1CC2CC(C1)c1cccc(=O)n1C2 (stereo not given) | -4 | 0 | -4 | 5 | 56*
CNc1cncc(-c2cccc(C(=O)NCCN(C)C)c2)n1 | -4 | nt | 121* | 1 | 15
Cc1ccc(S(=O)(=O)c2cc3ccc(O)cc3oc2=O)cc1C | 1 | 15 | + | -1 | 0
C[C@H]1CN([C@@H](C)CO)C(=O)Cc2cc(NS(=O)(=O)c3cccs3)ccc2O[C@@H]1CN(C)Cc1ccc(-c2ccccc2)cc1 | nt | nt | nt | 0 | nt
O=c1oc2cc(O)ccc2cc1-c1ccccc1 | -2 | -1 | + | 0 | 12
CCCn1c(-c2ccc(OC)cc2)nc2ccccc21 | -9 | 13 | 9 | 2 | 4
CC(C)[C@@H](N)C(=O)NN=Cc1ccc2nccnc2c1 | nt | 15 | nt | nt | nt
CC1=C([N+](=O)[O-])C(c2ccc(O)c(O)c2)NC(=O)N1 (stereo not given) | -1 | -2 | 5 | -2 | 12
O=C1NC(=O)N(c2ccc3c(c2)OCO3)C(=O)C1=Cc1ccc(N2CCCC2)o1 | nt | 40* | nt | nt | nt
C[C@H]1CN([C@@H](C)CO)C(=O)c2cccc(NS(=O)(=O)c3ccccc3)c2O[C@@H]1CN(C)C(=O)Nc1ccc(F)cc1 | nt | nt | nt | 0 | nt
O=C(CN1CCOCC1)NCC[C@H]1CC[C@H](NC(=O)c2ccccc2F)[C@H](CO)O1 | nt | nt | nt | 1 | nt
COc1cccc2c1C(=O)c1c(O)c3c(c(O)c1C2=O)CC(O)(C(C)=O)CC3OC1CC(O)C(O)C(C)O1 (stereo not given) | 66* | nt | -7 | nt | 10
C[C@@H]1CN([C@@H](C)CO)C(=O)c2cc(-c3ccncc3)cnc2O[C@H]1CN(C)Cc1cccnc1 | nt | nt | nt | 2 | nt
C[C@@H]1CCCCO[C@@H](CN(C)C(=O)Nc2ccccc2)[C@H](C)CN([C@@H](C)CO)C(=O)c2cc(NS(=O)(=O)c3cn(C)cn3)ccc2O1 | nt | nt | nt | 2 | nt
COc1cc(/C=C2/C(=O)NN(c3ccccc3)C2=O)cc(Br)c1O | 2 | 3 | -13 | 4 | 2
O=C(O)c1ccccc1-c1ncc(-c2ccccc2)o1 | -1 | 13 | 123* | -1 | 18
CCCn1c(-c2ccccc2)nc2c(=O)n(C)c(=O)[nH]c21 | -1 | -3 | + | -4 | 9
COc1ccc(/C=C(\NC(=O)c2cccs2)C(=O)NN)cc1OC | 1 | 6 | 0 | -2 | 38*
Cc1ccc(S(=O)(=O)Nc2ccc(Nc3nccn4c(-c5ccccc5Oc5ccccc5)cnc34)cc2)cc1 | -4 | nt | 2 | -3 | 20
COc1ccccc1-c1cc(C(F)(F)F)c(C#N)c(=O)[nH]1 | -15 | 13 | + | nt | 10
Cc1cc(C)nc(N/N=C/C=C/c2ccccc2)n1 | -3 | nt | -3 | -1 | 34*
SMILES | FadD28 FP inh | Mtb hypoxia inh | FBA Mtb inh | Mtb BioA inh | GDH-TPI inh
Cc1ccc(C)c(C(=O)OCC(=O)NC(=O)NCc2ccccc2)c1 | 0 | nt | 0 | 0 | 3
Cc1[nH]c2ccccc2c1C=NNC(=O)c1ccc(N)cc1 | nt | -2 | nt | nt | nt
O=C(CC(=O)c1ccccc1)Nc1cc([N+](=O)[O-])ccc1Cl | -1 | 11 | 0 | -3 | 31*
CN(C(=O)C1CCOC1)c1nnc(-c2ccccn2)s1 (stereo not given) | 1 | nt | 15 | -4 | 19
CCOC(=O)/C=c1/s/c(=C/c2ccc3cc(OC)ccc3c2)c(=O)n1CC(=O)NCC1CCCO1 (stereo not given) | -1 | 3 | 5 | nt | 1
COc1ccc(C(=O)OCC(=O)NC(=O)NC2CCCC2)cc1OC | 1 | -4 | 2 | 3 | -4
COc1ccccc1CNC(=O)c1ccc2nc3[nH]c4ccccc4c3nc2c1 | -1 | -1 | 0 | -4 | 40*
CCS(=O)(=O)Nc1ccc(C2=NN(C(=O)c3ccco3)C(c3ccc(C)cc3)C2)cc1 (stereo not given) | -4 | -6 | 3 | nt | 24
CNc1cncc(-c2cccc(O)c2)n1 | 1 | nt | 200* | -2 | 25
COc1cc(-c2ccc(Nc3ccccc3C(=O)O)c(OC)c2)ccc1Nc1ccccc1C(=O)O | 78* | 0 | 1 | 2 | 30
O=C1CC(c2ccc(F)cc2)CC2=C1C(c1ccc([N+](=O)[O-])o1)Nc1ccccc1N2 (stereo not given) | -1 | 3 | 3 | 1 | 38*
COc1cc(NC(=O)Nc2cccc(Cl)c2)c(C(=O)O)cc1OC | 2 | -5 | 146* | -1 | 14
C=CCn1c(N)c(C(=O)OCCC)c2nc3ccccc3nc21 | -2 | 2 | 175* | 10 | 17
CCN1[C@H](C(=O)NCC2CC2)[C@@H](CO)[C@@H]2Cn3c(ccc(-c4ccccc4)c3=O)[C@@H]21 | nt | nt | nt | 0 | nt
CN(CCO)S(=O)(=O)c1ccc2c(c1)C(=NNC(N)=O)c1cc(S(=O)(=O)N(C)CCO)ccc1-2 | -2 | -1 | 3 | -3 | 56*
C[C@@H](NC(=O)C[C@@H]1CC[C@@H](NC(=O)C2CCC2)[C@H](CO)O1)c1ccccc1 | nt | nt | nt | 5 | nt
COc1cc(/C=C2\SC(=O)N(CC(=O)Nc3cccc(C)c3)C2=O)ccc1OC(C)C(=O)O (stereo not given) | 81* | 10 | 0 | 1 | 18
COc1ccc(C=NNc2nnc(Cc3ccccc3)c(=O)[nH]2)cc1 | nt | -15 | nt | nt | nt
Cc1ccc(NC(=O)/C(C#N)=N/Nc2ccc(C(=O)O)cc2)c(C)c1 | -2 | nt | -11 | -1 | 58*
CC(C)Sc1nc2c(c(=O)n(C)c(=O)n2C)n1Cc1ccc(Cl)cc1 | -4 | 38* | 0 | 2 | -12
O=C1NC(=O)N(c2ccc(F)cc2)C(=O)/C1=C/c1ccc(N2CCOCC2)cc1 | -4 | 16 | -2 | -2 | 8
CC(=NNc1nccnc1Cl)c1ccc(Cl)c(Cl)c1 | nt | 4 | nt | nt | nt
CN(C)c1ccc(C=Nc2cnn(C)c2C(N)=O)cc1 | -1 | nt | -2 | 1 | 35*
CC1(C)SC(=S)N(c2ccccc2)C1/[N+]([O-])=C/c1cccc([N+](=O)[O-])c1 (stereo not given) | 0 | -9 | 3 | -2 | 1
CCCCNC(=O)CC1S/C(=N/N=C/c2ccc(OC)cc2)NC1=O (stereo not given) | -3 | nt | -2 | nt | 33*
Cc1cc(=O)oc2cc(OCC(=O)NC3CCCC3)ccc12 | -3 | nt | 16 | -2 | -9
C=CCc1c(C)nc(C)nc1N/N=C/c1ccc(N(C)C)cc1 | -1 | nt | 13 | 1 | 50*
COc1ccc(NC(=O)N2C[C@@H](O)COC[C@H]3O[C@H](CC(=O)NC4Cc5ccccc5C4)CC[C@@H]32)cc1 | nt | nt | nt | 0 | nt
COC(=O)c1nn(-c2ccc3c(c2)CCN3C(C)=O)cc1O | 1 | 5 | 195* | -2 | 19

Screening results deposited in PubChem by several laboratories.
